According to PubChem BioAssay (NCI):
The panel holds about 79,000 compounds, 15% with a hit somewhere; the sample as a whole holds those more often. Calls of active or inactive are those of the source. Cut-off read from the data, not from the text of the source: active = growth inhibition above about 70%; inactive = the rest.

Experiments:
[1] = NCI Yeast Anticancer Drug Screen. Data for the rad52 strain (AID 147);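 note: 0% = growth of vehicle-treated control cultures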; settings: S. cerevisiae rad52 mutant growth inhibition, stronger effect = higher value
Summary of the method: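 Here a repair-compromised yeast strain receives each compound; its growth is then quantified and normalised to vehicle-only controls.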

[2] = NCI Yeast Anticancer Drug Screen. Data for the wt1 strain (AID 149);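 note: 0% = growth of vehicle-treated wt1 cultures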; settings: S. cerevisiae wt1 strain (SPY 50644) growth inhibition, stronger effect = higher value
Summary of the method: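 The wt1 strain was treated with compounds, and growth was compared with vehicle-treated cultures to give inhibition.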

[3] = NCI Yeast Anticancer Drug Screen. Data for the mgt1 strain (AID 153); settings: S. cerevisiae mgt1 mutant growth inhibition, stronger effect = higher value
Summary of the method: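 Measured: inhibition of mgt1 yeast growth by compound, normalized to vehicle-treated cultures.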

[4] = NCI Yeast Anticancer Drug Screen. Data for the rad50 strain (AID 155);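 note: 0% = growth of vehicle-only cultures of the same strain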; settings: S. cerevisiae rad50 strain growth inhibition, stronger effect = higher value
Summary of the method: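 Cells are treated with compound, grown, and their growth is then scored against vehicle-only cultures of the same repair-deficient yeast strain.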

[5] = NCI Yeast Anticancer Drug Screen. Data for the mec2-1 strain (AID 157); settings: S. cerevisiae mec2-1 strain, stronger effect = higher value
Summary of the method: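 Using mec2-1 yeast: add compound, measure growth, express inhibition versus vehicle-treated cultures.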

[6] = NCI Yeast Anticancer Drug Screen. Data for the rad14 strain (AID 159);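 note: 0% = growth of vehicle-treated control cultures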; settings: S. cerevisiae rad14 strain growth inhibition, stronger effect = higher value
Summary of the method: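 Readout: yeast growth inhibition, referenced to vehicle-only cultures. Strain bears a defined alteration in DNA damage repair.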

[7] = NCI Yeast Anticancer Drug Screen. Data for the sgs1 mgt1 strain (AID 161);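 note: 0% = growth of cultures given vehicle only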; settings: S. cerevisiae sgs1 mgt1 strain, stronger effect = higher value
Summary of the method: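 Percent growth inhibition was derived by comparing compound-exposed mutant yeast with vehicle-exposed cultures. The strain carries alterations in DNA damage repair.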

[8] = NCI Yeast Anticancer Drug Screen. Data for the CLN2oe strain (AID 163);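 note: 0% = growth of vehicle-only control cultures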; settings: S. cerevisiae CLN2oe strain, stronger effect = higher value
Summary of the method: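 Whole-cell yeast growth assay. A strain engineered for altered cell-cycle control received compound, and inhibition relative to vehicle-treated cultures was recorded.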

[9] = NCI Yeast Anticancer Drug Screen. Data for the cln2 rad14 strain (AID 165);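 note: 0% = growth equal to vehicle treated cultures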; settings: S. cerevisiae cln2 rad14 strain, stronger effect = higher value
Summary of the method: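 Yeast strain cln2 rad14, bearing defects in cell cycle control and DNA repair, serves as the test system; values reflect growth inhibition compared with vehicle.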

[10] = NCI Yeast Anticancer Drug Screen. Data for the bub3 strain (AID 167); settings: S. cerevisiae bub3 mutant strain, stronger effect = higher value
Summary of the method: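 Part of a panel of yeast mutants defective in DNA damage repair or cell cycle regulation. Each strain is grown with compound, and inhibition is calculated relative to solvent-treated cultures.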

[11] = NCI Yeast Anticancer Drug Screen. Data for the wt2 strain (AID 169);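 note: 0% = growth of vehicle-treated yeast cultures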; settings: S. cerevisiae wt2 strain growth inhibition, stronger effect = higher value
Summary of the method: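 Treated yeast vs. vehicle-treated yeast: growth inhibition determined.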

[12] = NCI Yeast Anticancer Drug Screen. Data for the mlh1 strain (AID 171);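 note: 0% = growth of vehicle-treated control cultures of the same strain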; settings: S. cerevisiae mlh1 strain growth inhibition, stronger effect = higher value
Summary of the method: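 A yeast strain with a defined genetic lesion serves as the test organism. Cultures receive compound or vehicle, and growth is measured.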

[13] = NCI Yeast Anticancer Drug Screen. Data for the sgs1 strain (AID 173);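 note: 0% = growth of vehicle-only control cultures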; settings: S. cerevisiae sgs1 mutant, stronger effect = higher value
Summary of the method: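 A genetically defined yeast mutant is incubated with the test compound, and its growth is compared to that of the same strain given vehicle.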

[14] = NCI Yeast Anticancer Drug Screen. Data for the mlh1 rad18 strain (AID 175); settings: S. cerevisiae mlh1 rad18 strain growth inhibition, stronger effect = higher value
Summary of the method: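 Steps: expose repair-defective yeast to compound; measure growth; express inhibition against vehicle-treated controls.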

[15] = NCI Yeast Anticancer Drug Screen. Data for the rad18 strain (AID 177); settings: S. cerevisiae rad18 mutant growth inhibition, stronger effect = higher value
Summary of the method: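 Measured value is growth inhibition of a yeast strain bearing a DNA repair alteration, referenced to vehicle-treated cells.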

[16] = NCI Yeast Anticancer Drug Screen. Data for the rad50EPP+ strain (AID 151);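 note: 0% = growth of vehicle-treated control cultures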; settings: S. cerevisiae rad50 mutant strain, stronger effect = higher value
Summary of the method: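 Read-out is yeast growth inhibition relative to vehicle; cells used were the rad50EPP+ strain.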

[17] = at 5.0 µM (retest, dose inferred, filed as 0.5)
[18] = at 50.0 µM (retest, dose inferred, filed as 5.0)

Measured: growth inhibition

CN(CCc1ccccn1)c1ccc2c(c1)Cc1ccccc1-2
inactive: [1]; at 1.2 µM 1% | [1]; at 3.7 µM 11% | [1]; at 11.0 µM 54% | [1]; at 33.0 µM 45% | [1]; at 100.0 µM 53% | [2]; at 1.2 µM 1% | [2]; at 3.7 µM 7% | [2]; at 11.0 µM 6% | [2]; at 33.0 µM 5% | [2]; at 100.0 µM 2% | [3]; at 1.2 µM -3% | [3]; at 3.7 µM -4% | [3]; at 11.0 µM 1% | [3]; at 33.0 µM 3% | [3]; at 100.0 µM 19% | [4]; at 1.2 µM 4% | [4]; at 3.7 µM 26% | [4]; [17] 20% | [4]; at 11.0 µM 69% | [4]; at 33.0 µM 68% | [4]; [18] 57% | [4]; at 100.0 µM 67% | [5]; at 1.2 µM -1% | [5]; at 3.7 µM 8% | [5]; [17] 5% | [5]; at 11.0 µM 26% | [5]; at 33.0 µM 20% | [5]; [18] 1% | [5]; at 50.0 µM 4.05% | [5]; at 100.0 µM 20% | [6]; at 1.2 µM 1% | [6]; at 3.7 µM 10% | [6]; at 11.0 µM 38% | [6]; at 33.0 µM 37% | [6]; at 100.0 µM 56% | [7]; [17] 9% | [8]; at 1.2 µM -5% | [8]; at 3.7 µM -16% | [8]; at 11.0 µM -11% | [8]; at 33.0 µM -16% | [8]; at 100.0 µM -5% | [9]; [17] 0% | [9]; [18] 10% | [9]; at 50.0 µM -2.25% | [10]; at 1.2 µM 0% | [10]; at 3.7 µM -4% | [10]; [17] -12% | [10]; at 11.0 µM 13% | [10]; at 33.0 µM 21% | [10]; [18] 30% | [10]; at 50.0 µM 18.4% | [10]; at 100.0 µM 20% | [11]; at 1.2 µM -1% | [11]; at 3.7 µM -2% | [11]; at 11.0 µM 5% | [11]; at 33.0 µM 4% | [11]; at 100.0 µM 26% | [12]; at 1.2 µM 0% | [12]; at 3.7 µM 3% | [12]; at 11.0 µM 17% | [12]; at 33.0 µM 15% | [12]; at 100.0 µM 31% | [13]; at 1.2 µM 26% | [14]; [17] 20% | [15]; at 1.2 µM 46%
active: [4]; at 50.0 µM 90.2% | [7]; [18] 82% | [7]; at 50.0 µM 83.3% | [13]; at 3.7 µM 71% | [13]; at 11.0 µM 88% | [13]; at 33.0 µM 87% | [13]; at 100.0 µM 88% | [14]; [18] 72% | [14]; at 50.0 µM 77.4% | [15]; at 3.7 µM 89% | [15]; at 11.0 µM 95% | [15]; at 33.0 µM 94% | [15]; at 100.0 µM 94%

Cc1ccc2ccc(O)cc2c1
active: [1]; at 100.0 µM 80% | [2]; at 100.0 µM 71% | [4]; at 100.0 µM 92% | [5]; [18] 95% | [7]; at 50.0 µM 80.1% | [8]; at 100.0 µM 83% | [9]; at 50.0 µM 82% | [10]; at 50.0 µM 86.7% | [10]; at 100.0 µM 88%
inactive: [1]; at 1.2 µM -31% | [1]; at 3.7 µM -35% | [1]; at 11.0 µM -30% | [1]; at 33.0 µM -31% | [2]; at 1.2 µM -22% | [2]; at 3.7 µM -16% | [2]; at 11.0 µM -19% | [2]; at 33.0 µM -11% | [3]; at 1.2 µM -25% | [3]; at 3.7 µM -19% | [3]; at 11.0 µM -22% | [3]; at 33.0 µM -21% | [3]; at 100.0 µM 50% | [4]; at 1.2 µM -23% | [4]; at 3.7 µM -28% | [4]; [17] -9% | [4]; at 11.0 µM -38% | [4]; at 33.0 µM -11% | [4]; [18] 33% | [4]; at 50.0 µM 58.2% | [5]; at 1.2 µM -37% | [5]; at 3.7 µM -33% | [5]; [17] -10% | [5]; at 11.0 µM -32% | [5]; at 33.0 µM -42% | [5]; at 50.0 µM 1.85% | [5]; at 100.0 µM 50% | [6]; at 1.2 µM -18% | [6]; at 3.7 µM -20% | [6]; at 11.0 µM -23% | [6]; at 33.0 µM -25% | [6]; at 100.0 µM 56% | [7]; [17] 5% | [7]; [18] 43% | [8]; at 1.2 µM -10% | [8]; at 3.7 µM -13% | [8]; at 11.0 µM -9% | [8]; at 33.0 µM -17% | [9]; [17] 4% | [9]; [18] 53% | [10]; at 1.2 µM 4% | [10]; at 3.7 µM 10% | [10]; [17] 4% | [10]; at 11.0 µM 14% | [10]; at 33.0 µM 14% | [10]; [18] 23% | [11]; at 1.2 µM -18% | [11]; at 3.7 µM -19% | [11]; at 11.0 µM -21% | [11]; at 33.0 µM -20% | [11]; at 100.0 µM 56% | [12]; at 1.2 µM -9% | [12]; at 3.7 µM -19% | [12]; at 11.0 µM -27% | [12]; at 33.0 µM -24% | [12]; at 100.0 µM 68% | [13]; at 1.2 µM -24% | [13]; at 3.7 µM -14% | [13]; at 11.0 µM -38% | [13]; at 33.0 µM -19% | [13]; at 100.0 µM 32% | [14]; [17] -33% | [14]; [18] 63% | [14]; at 50.0 µM 48.5% | [15]; at 1.2 µM -21% | [15]; at 3.7 µM -32% | [15]; at 11.0 µM -22% | [15]; at 33.0 µM -23% | [15]; at 100.0 µM 69%

c1ccc2c(c1)c1ncccc1c1nccnc21
inactive: [1]; at 1.2 µM 2% | [1]; at 3.7 µM 8% | [1]; at 11.0 µM 26% | [1]; at 33.0 µM 48% | [16]; at 1.2 µM 15% | [16]; at 3.7 µM 33% | [16]; at 11.0 µM 43% | [16]; at 33.0 µM 69% | [16]; at 100.0 µM 63% | [3]; at 1.2 µM -2% | [3]; at 3.7 µM 0% | [3]; at 11.0 µM -2% | [3]; at 33.0 µM -2% | [3]; at 100.0 µM -2% | [4]; at 1.2 µM -4% | [4]; at 3.7 µM 9% | [4]; [17] -46% | [4]; at 11.0 µM 34% | [4]; at 33.0 µM 55% | [4]; [18] 53% | [5]; at 1.2 µM 1% | [5]; at 3.7 µM 0% | [5]; [17] -47% | [5]; at 11.0 µM 0% | [5]; at 33.0 µM 2% | [5]; [18] -53% | [5]; at 50.0 µM 14.7%
active: [1]; at 100.0 µM 72% | [4]; at 50.0 µM 76.8% | [4]; at 100.0 µM 71%
